Screening data as filed in PubChem BioAssay.
Shown are actives, neighbours in structure and some others; about 4.8% of the full set was active somewhere.
SKKanGAS inh: SKKanGAS growth inhibition; S. pyogenes SKKanGAS, kanamycin growth, BacTiter-Glo, 6 h; actives 1.3% (n = 300,000); AID 1662; inhibition, % at 7.5 µM;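 active = mean replicate score, as percent of positive control median, at least 50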;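 also: strain carries kanamycin resistance gene driven by streptokinase promoter and grows in 40 µg/ml kanamycin; loss of luminescence reflects streptokinase promoter inhibition or plain growth inhibition; 0% = median of DMSO wells and 100% = positive control at its reference dose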
tim23-1 inh: growth inhibitors of tim23-1 mutant yeast | S. cerevisiae tim23-1 growth, BacTiter-Glo luminescence, 24 h | inhibition, % at 20 µM | actives 1.3% (n = 330,000) | AID 463212;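 active = growth inhibition of the mutant yeast at or above 50%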;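 also: temperature-sensitive mutant grown at 25 °C; plate controls were DMSO-treated mutant yeast for no effect and medium wells lacking yeast for full effect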
NALP1 yeast inh: NALP1 inhibition. actives 0.61% (n = 280,000). S. cerevisiae NALP1/ASC/caspase-1 growth, X-gal OD620, 72 h. inhibition, % at 10 µM. AID 2071; in the data active = inhibition mostly above about 24%, no sharp cut-off; inactive = mostly below about 32%
TIM10 inh: TIM10 yeast growth inhibition; actives 1.4% (n = 330,000); S. cerevisiae TIM10 strain growth, BacTiter-Glo luminescence, 24 h; inhibition, % at 10 µM; AID 463195;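 active = inhibition of 40% or more at the single tested concentration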;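 also: wild-type TIM10 isogenic control strain grown at permissive 25 °C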
tim10-1 inh: tim10-1 yeast growth inhibition; S. cerevisiae tim10-1 ts strain growth, BacTiter-Glo, 24 h; inhibition, % at 20 µM; actives 2.2% (n = 330,000); AID 463190;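 active = inhibition of at least 40%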;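 also: mutant grown at 25 °C; 0% = DMSO wells with yeast and 100% = wells holding no yeast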
PfHsp90 yeast 2: reduces growth (ATP signal) of yeast expressing P. falciparum Hsp90. S. cerevisiae expressing PfHsp90, BacTiter-Glo ATP, 48 h; yeast lacking PDR1 and PDR3 efflux regulators. inhibition, % at 9.4 µM. actives 0.32% (n = 310,000);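 active = every replicate shows inhibition above about 80%, whatever the replicate mean, limit read from the data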;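 also: 0% = DMSO neutral controls and 100% = 20 µM radicicol positive controls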
tim10-1 confirm: confirmation of tim10-1 mutant yeast growth inhibitors | shares compounds with tim10-1 inh | S. cerevisiae tim10-1 ts strain growth, BacTiter-Glo, 24 h | inhibition, % at 20 µM | actives 56% (n = 7,400) | AID 463213;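 active = inhibition of yeast growth at or above a set limit in either of two repeat tests at 20 µM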;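 also: tim10-1 mutant grown at permissive 25 °C to find synthetic lethal compounds; 0% = DMSO yeast wells and 100% = medium wells without yeast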
An asterisk follows results filed as active; nt = no result shown.

SMILES	SKKanGAS inh	tim23-1 inh	NALP1 yeast inh	TIM10 inh	tim10-1 inh	PfHsp90 yeast 2	tim10-1 confirm
Cc1ccn2c(NC(=O)c3ccccc3)c(-c3cccs3)nc2c1	2	-4	6	-21	6	nt	nt
CC(C)C[C@@H](CSc1ccccc1)N1CCN(CCc2ccccc2)CCC1=O	21	19	10	20	18	4	nt
Cc1ccc(CNS(=O)(=O)c2ccc(-c3cnc(C4CC4)o3)cc2)cc1	-16	45	4	28	27	25	nt
CCCCCc1ccc(OCCCC[n+]2cccc(C)c2)c(CCCCC)c1	-4	49	6	-73	31	-23	nt
CCC(=O)NC(=S)Nc1ccc(S(=O)(=O)N2CCN(C)CC2)cc1	-10	12	16	-14	0	0	nt
CCn1c2ccccc2c2cc(NC(=O)c3ccccc3-c3ccccc3C(=O)O)ccc21	10	7	19	7	-6	7	nt
COc1ccc(Cl)c2c1[nH]c1nc(SCc3ccccn3)nnc12	27	17	9	26	42*	-16	25
COc1cc2c(cc1OC)C(C)N(C(=O)c1cc3c(C)cc(C)cc3[nH]1)CC2 (stereo not given)	4	39	0	21	41*	-14	10
COC(=O)c1cccc(CSc2nc(-c3ccccc3)c(C#N)c(=O)[nH]2)c1	35	28	19	18	47*	16	8
CCCCN(C)CCn1c(=S)[nH]c2ncccc2c1=O	-5	10	3	-7	-1	11	nt
COc1ccc(/C(N)=N/OC(=O)c2cccc([N+](=O)[O-])c2)cc1OC	0	11	22	6	42*	nt	15
O=C(/C=N/O)NCC1CCNCC1	-2	3	8	-3	-7	-7	nt
CCCCn1c(N)c(N(CCOC)C(=O)c2oc3ccc(Br)cc3c2C)c(=O)[nH]c1=O	nt	nt	nt	nt	nt	-16	nt
COc1ccc(C2/C(=C(\O)c3ccc4c(c3)OCCO4)C(=O)C(=O)N2c2nc(C)c(C(C)=O)s2)cc1 (stereo not given)	23	2	-8	1	6	-11	nt
Cc1cccc(-n2c(C)cc(C(=S)N3CCOCC3)c2C)c1C	2	34	-10	15	44*	7	24
CO/N=C/c1ccc(N2CCN(C(=O)c3cccc(C(F)(F)F)c3)CC2)c([N+](=O)[O-])c1	10	28	39	27	41*	-16	26
O=C(O)c1cc2c(s1)-c1ccccc1OC2	-11	17	11	10	11	17	nt
CCCCCCCCCCOC(=O)Cn1c(COc2ccccc2OC)[n+](C)c2ccccc21	75*	23	37*	33	46*	-31	65*
CCCCOc1ccc(C(=O)NCC(=O)N(C)CC(=O)Nc2ccc(N3CCOCC3)cc2)cc1	-1	17	nt	9	14	-3	nt
O=C(/C=C/C=C/c1ccccc1)CC1(O)C(=O)N(CCc2ccccc2)c2ccccc21 (stereo not given)	24	41	20	27	45*	nt	52*
COc1ccc(/C=C/C(=O)c2cc(F)ccc2OC(=O)c2ccccc2C)cc1OC	-15	30	28	20	41*	-15	20
CCc1ccccc1N(CC(=O)NCC1CCCO1)C(=O)CCC(=O)Nc1cc(C)on1 (stereo not given)	-1	12	-12	1	-4	-10	nt
CC(C)c1cccc(C(C)C)c1NC(=O)CNCC(O)c1ccccc1 (stereo not given)	4	12	-6	9	25	-16	nt
C[C@@H]1CC=C[C@H]2[C@H]1C(=O)N(Cc1ccccc1)[C@H]2c1ccc(F)c(Br)c1	37	nt	-4	nt	nt	nt	nt
CC(C)(C)C(=O)[C@@H]1[C@@H]2C(=O)N(C3CCCCC3)C(=O)[C@@H]2[C@H]2c3ccccc3C=CN12	nt	26	26	26	40*	4	26
SMILES	SKKanGAS inh	tim23-1 inh	NALP1 yeast inh	TIM10 inh	tim10-1 inh	PfHsp90 yeast 2	tim10-1 confirm
CCN1CCN(Cc2c(C)[nH]c3ccc(C(=O)OC)cc3c2=O)CC1	7	4	3	1	-3	nt	nt
COC(=O)C1=C(C)NC(C)=C(C(=O)O[C@@H]2CCCN(Cc3ccccc3)C2)[C@@H]1c1cccc([N+](=O)[O-])c1	9	28	nt	26	45*	16	31
O=C(O)c1ccccc1N1C(=O)C2C3c4ccccc4C(Br)(c4ccccc43)C2C1=O (stereo not given)	-3	15	3	19	12	-24	nt
O=C(CC12CC3CC(CC(C3)C1)C2)NCc1ccncc1	3	11	7	-2	22	-8	nt
Cc1c(C(=O)N(C)CC(=O)Nc2cccc(F)c2)oc2c(Cl)cccc12	21	45	nt	12	30	7	nt
CC(C)c1ccc(/C=C/C(=O)N2CCCCCC2)cc1	-18	32	42	16	43*	-22	14
CCC1CCCCN1C(=O)c1ccc([N+](=O)[O-])o1 (stereo not given)	-4	44	6	38	54*	30	35*
O=C(Nc1nc2ccccc2n1Cc1ccc(Cl)cc1)c1ccco1	-9	6	4	-6	-18	6	nt
CCn1ccnc1CN(C)Cc1cn(-c2cc(C)ccc2C)nc1-c1ccccc1	19	31	-8	27	42*	-10	17
Cc1cc2oc(C(=O)N(Cc3ccc(N(C)C)cc3)CC3CCCO3)c(C)c2cc1C (stereo not given)	32	33	13	27	25	-19	nt
CCc1ccc(NC(=O)CSc2nnc(Cc3cccn3C)n2-c2ccc(F)cc2)cc1	4	16	20	2	24	31	nt
N/C(=N\OC(=O)c1ccc(Br)cc1)c1ccncc1	-21	29	7	37	53*	0	43*
OCCN1CCN(CCCN2c3ccccc3Sc3ccc(Cl)cc32)CC1	4	-1	32	19	43*	16	28
O=C(O)c1ccc(Cl)c2c1C1C=CCC1C(c1ccccn1)N2 (stereo not given)	0	28	-3	0	43*	nt	12
CCN(CC)CCN(C(=O)c1ccc2c(c1)CCCC2)c1nc2ccc(C)cc2s1	4	46	29	26	37	15	nt
CC(C)Cn1c(N)c(C(=O)COC(=O)c2ccc(Cl)cc2)c(=O)n(C)c1=O	-2	31	6	33	32	nt	nt
C[C@@]12CCC=C[C@H]1[C@H](c1ccc3ccccc3c1)N(Cc1ccccc1)C2=O	69*	12	-5	13	52*	26	53*
Cc1sc2ncnc(N3CCN(CCOc4ccc(Cl)cc4)CC3)c2c1C	2	31	-3	27	45*	-10	32*
Cc1nn(-c2ccc(F)cc2F)c2c1-c1nc(N3CCCC3)ncc1CC2	-7	28	-15	35	45*	-14	20
N#C/C(=N\Nc1cccc(Cl)c1)C(=O)c1ccccc1	25	36	3	15	42*	-17	25
